From PubChem
A selection: hits, their analogues and other compounds. The true share with any hit is near 2.2%.
MEKK2 WT-MEK5 = raises or lowers MEK5 binding to wildtype human MEKK2 PB1 domain; Q9Y2U5; actives 1.1% (n = 290,000); bead flow cytometry, Alexa488-MEK5 binding to MEKK2 WT; actives lie on both sides; binding response (% of control), % at 10 µM; in the data active means binding response below about 67% or above about 130%
MEKK3 PB1 HTS = raises or lowers MEK5 binding to the human MEKK3 PB1 domain. Q99759. bead-based flow cytometry, Alexa488-MEK5 binding to MEKK3; actives lie on both sides; 0 = blocked by unlabeled MEK5, 100 = vehicle. binding response (% of control), % at 10 µM. actives 1.4% (n = 290,000);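 active means binding response more than 3 SD above or below the average of its plate-row segment, actives on both sides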;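 further: Alexa488 bead fluorescence after subtracting the streptavidin-only scavenger bead signal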
MEKK2 mut-MEK5 = signal of MEK5 binding to mutant human MEKK2 PB1 domain; bead flow cytometry, Alexa488-MEK5 binding to MEKK2 mutant; percent response, % at 10 µM; actives 0.35% (n = 290,000); AID 1530; in the data active means percent response above about 24%, passing the limit was not always enough
VLA-4 inh = inhibition in a human VLA-4 binding assay. actives 0.2% (n = 330,000). inhibition, % (about 7 µM as worked out from the volumes in the protocol). VLA-4 expressing cells, ligand binding flow cytometry. AID 2557; in the data active means inhibition above about 50%
MEKK2wt confirm = raises or lowers MEK5 binding to wildtype human MEKK2, retest | shares compounds with MEKK3 PB1 HTS | bead flow cytometry, Alexa488-MEK5 binding to MEKK2 WT; actives lie on both sides | binding response (% of control), % at 10 µM | actives 2.4% (n = 5,900) | AID 1892; in the data active means binding response below about 16% or above about 210%; inactive means in between
MEKK2mut-MEK5 = signal of MEK5 binding to mutant human MEKK2, retest; shares compounds with MEKK3 PB1 HTS; bead flow cytometry, Alexa488-MEK5 binding to MEKK2 mutant; percent response, % at 10 µM; actives 2% (n = 5,900); AID 1893; in the data active means percent response mostly above about 71%, no sharp cut-off; inactive means mostly below about 38%;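 further: higher means compound restores mutant binding toward wildtype level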
MEKK3 confirm = confirmation of inhibitors of MEK5 binding to human MEKK3; shares compounds with MEKK3 PB1 HTS; bead flow cytometry, Alexa488-MEK5 binding to MEKK3; hits give low values; binding response (% of control), % at 10 µM; actives 1.8% (n = 5,900);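 active means binding response below 72% of control, or above a set upper limit, though filed actives all read lower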;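 further: 100% = DMSO only wells and 0% = binding blocked by excess unlabeled MEK5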
* marks the source's active call; other numbers are inactive results; · = no result given; [ ] = remark or other dose.

SMILES	MEKK2 WT-MEK5	MEKK3 PB1 HTS	MEKK2 mut-MEK5	VLA-4 inh	MEKK2wt confirm	MEKK2mut-MEK5	MEKK3 confirm
O=S(=O)(c1ccc(F)c(F)c1F)N1CCN(C(=S)NC2CC3CCC2C3)CC1 (configuration not stated)	72	64*[inhibitor]	-14	12	99	1	95
O=Cc1ccc(C(=O)OCC(=O)Nc2ccc(F)cc2F)cc1	101	101	3	16	·	·	·
Cc1nc2c(oc3ccc(Cl)cc32)c(=O)[nH]1	50	49*[inhibitor]	-29	-11	97	-1	102
CCOC(=O)C1CCN(C(=O)c2cccc(NC3=NC4CS(=O)(=O)CC4S3)c2)CC1 (configuration not stated)	100	100	1	2	·	·	·
O=C(Cc1coc(-c2ccc(F)cc2)n1)Nc1ccccc1	2.0*[inhibitor]	2.0*[inhibitor]	-46	4	110	2	107
c1ccc(CNc2nc(-c3cccnc3)nc3ccccc23)cc1	95	95	2	-4	·	·	·
Cc1nn(C)c(C(=O)N2CCN(C(=O)c3ccco3)CC2)c1Br	34*[inhibitor]	82	-17	6	101	6	103
Cc1ccc(S(=O)(=O)NCCCN2CCCC2)cc1	105	108	6	9	·	·	·
Cc1cc(C(=O)COC(=O)CC2Sc3ccccc3NC2=O)c(C)n1-c1ccccc1 (configuration not stated)	105	136*	0	21	93	-10	96
CC(C)n1c(SCC(=O)NCc2ccco2)nnc1C1CC1	100	100	5	-5	·	·	·
CC(=O)NCCNc1ccc([N+](=O)[O-])cn1	100	99	-1	0	·	·	·
Cc1ccc2c(c1)c1c(n2CC(O)Cn2c(C)nc3ccccc32)CCCC1 (configuration not stated)	133	108	27*	20	123	14	105
CCOc1ccc(/C=N/Nc2ccc(C(F)(F)F)cc2[N+](=O)[O-])cc1O	93	106	-6	-21	·	·	·
COC(=O)CCC(=O)OC1(C)C(=O)C2=CN(CC(C)C)C(c3ccc(OC)cc3)=CC2=C(Br)C1=O (configuration not stated)	-7.0*[inhibitor]	88	1	-9	83	-12	71*
CCN1CCN(c2ccc(NC(=O)CCc3c(C)nc4c(-c5ccc(F)cc5)c(C)nn4c3C)cc2)CC1	146*	104	20	11	132	24	108
C/C=C(\C)C(=O)O[C@H](c1cc2ccc(=O)oc2cc1OC)[C@@H](O)C(C)(C)O	·	·	·	0	·	·	·
Cc1ccc(NC(=O)CCC(=O)OCC(=O)c2ccc(Oc3ccc([N+](=O)[O-])cc3)cc2)cc1	108	144*	0	-9	101	1	104
O=C(Cc1n[nH]c(=O)c2ccccc12)NC(c1ccccc1)c1ccccc1	89	95	-12	2	·	·	·
O=C1C2C3C=CC(C3)C2C(=O)N1CCCCCCN1C(=O)C2C3C=CC(C3)C2C1=O (configuration not stated)	84	90	-17	12	·	·	·
CN(C)c1ccc(/C=C/c2cc[n+]([O-])cc2)cc1	102	105	13	8	·	·	·
CC[C@@H]1CC=C[C@H]2[C@H]1C(=O)N(Cc1ccccc1)[C@H]2c1ccc2ccccc2c1	94	79*[inhibitor]	-7	·	99	14	102
COc1cccc(NC(=O)c2nc3ncccn3n2)c1	2.0*[inhibitor]	2.0*[inhibitor]	-18	0	105	3	102
CC(=O)N1N=C(c2ccco2)CC1c1cc2ccc(C)cc2nc1Cl (configuration not stated)	97	89	-1	-3	·	·	·
CC(=O)N1c2ccc(S(=O)(=O)N3CCCCC3)cc2CC1C(=O)NCc1cccc(Cl)c1 (configuration not stated)	107	106	10	-5	·	·	·
Oc1ccc(/C=N/N=C(c2ccccc2)c2ccccc2)c(O)c1O	96	96	4	9	·	·	·
C/C(=N\NC(=O)c1cccc(S(=O)(=O)N2CCOCC2)c1)c1ccc(O)cc1	·	·	·	10	·	·	·
Cc1nc([N+](=O)[O-])cn1CC(=O)Nc1ccc([N+](=O)[O-])cc1	109	107	12	6	·	·	·
CC(=O)NS(=O)(=O)c1ccc(NC(=S)NC(=O)COc2ccccc2C)cc1	106	139*	0	-8	92	-6	98
Cc1cc(C)n2nc(Nc3ccccc3)cc2n1	80	81*[inhibitor]	-7	6	94	-2	100
